Measured values as given in PubChem BioAssay (NCI).
The panel holds about 83,000 compounds, 20% with a hit somewhere; the sample as a whole holds those more often.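 Single-dose data. Exposure time 48 hours. Values below 10 considered active.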 Values without a mark were called inactive. Calls of active or inactive are those of the source.

How the values were obtained:
Assay in all cases: NCI-60 one-dose screen, 48 h (100 = growth as untreated, 0 = no growth, -100 = all killed)
Settings in all cases: 10 µM unless noted
[1] = test system: T-47D breast
[2] = test system: BT-549 breast
[3] = test system: MDA-MB-435 melanoma
[4] = test system: SW-620 colon
[5] = test system: MCF7 breast
[6] = test system: HCT-116 colon
[7] = test system: HCC-2998 colon
[8] = test system: KM12 colon

Structure (SMILES) | growth [1] | growth [2] | growth [3] | growth [4] | growth [5] | growth [6] | growth [7] | growth [8]
C[C@@H](c1ccc2c(c1)[nH]c1ccc(Cl)cc12)c1nc2ccccc2[nH]1 | 62.3% | 83.4% | 103% | 95.2% | 27.6% | 93.5% | 100% | 90.7%
CC1CCCCC[N+]12CCCC2 (configuration not stated) | 107% | 107% | 100% | 107% | 97.2% | 109% | 117% | 106%
O=c1[nH]c(=S)[nH]c(O)c1/C=C1\C=Nc2ccccc21 | 98.4% | 76.9% | 47.3% | 36.2% | 62.2% | 39.5% | 99.6% | 47.7%
Cc1cc2c(-c3nc4ccccc4n3C)c(O)c(O)cc2c(O)c1-c1c(C)cc2c(-c3nc4ccccc4n3C)c(O)c(O)cc2c1O | 19.3% | 20% | 34.2% | 54.3% | 19.6% | 7.37% (active) | 66.5% | 24.7%
N=C(N)c1ccc(-c2ccc(-c3ccc(Cl)cc3)s2)s1 | -31.7% (active) | 76.4% | -91.4% (active) | -69.5% (active) | -66% (active) | -98.4% (active) | -74.2% (active) | -85.3% (active)
CCOC(=O)c1c(C)oc2ncnc(Nc3ccc(C(=O)NCCc4ccccc4)cc3)c12 | 65.1% | 67.3% | 87.5% | 105% | 78.6% | 64.8% | 91.5% | 89%
CC[C@H](Nc1ncnc2nc[nH]c12)c1nc2cccc(NCc3ccc(C(=O)NO)nc3)c2c(=O)n1-c1ccccc1 | 6.8% (active) | 13.3% | 25.4% | 47.2% | 13.3% | 9.03% (active) | 67.6% | 60.9%
Ic1ccc(SSc2ccc(I)cc2)cc1 | 79.7% | 41.5% | 100% | 106% | 92.4% | 83.7% | 104% | 82.2%
O=C(NC(=S)NNC(=S)NNc1ccccc1)c1ccccc1 | 18.4% | 49.5% | 4.94% (active) | 24.4% | 8.12% (active) | 24.3% | 50.7% | 59%
COc1ccc2sc(-n3nc4nc5n(c(=O)c4c3N)-c3ccccc3Sc3ccccc3-5)nc2c1 | 29.2% | 73.2% | 79.5% | 95.6% | 54.2% | 65.7% | 93.6% | 81.4%
c1ccc2[nH]c(-c3ccc(OCCCCCOc4ccc(-c5nc6ccccc6[nH]5)cc4)cc3)nc2c1 | -60.3% (active) | -13.5% (active) | 8.59% (active) | -3.03% (active) | -39.3% (active) | -21.8% (active) | 14.8% | 23.5%
COc1cccc2c1n([O-])c1cccc(OC)c1[n+]2=O | 50.2% | 71.5% | 91.5% | 68% | 36.9% | 48.5% | -4.2% (active) | 73.3%
Nc1cc(N)c2nc(-c3ccccc3)c(NCCc3ccc(Cl)c(Cl)c3)nc2c1 | -11.5% (active) | -70.4% (active) | -88.2% (active) | -86.7% (active) | -2.91% (active) | -90.8% (active) | -94.9% (active) | -83.4% (active)
COc1cc(-c2cc3cnccc3c3nc(N)c4ccncc4c23)cc(OC)c1OC | 37.5% | 42.2% | 4.6% (active) | 46.8% | 29.8% | 35.1% | 70.1% | 48.1%
Brc1c(-c2ccncc2)nc2n1CCS2 | 100% | 105% | 94% | 105% | 110% | 85% | 116% | 116%
CCn1cnc(C[C@H](NC(=O)[C@@H](NC(=O)Nc2cc(C(F)(F)F)cc(C(F)(F)F)c2)C(C)C)C(=O)OC)c1 | -77.8% [100 µM] (active) | -97.6% [100 µM] (active) | -87.1% [100 µM] (active) | -44.1% [100 µM] (active) | -55.7% [100 µM] (active) | -88.1% [100 µM] (active) | -86.3% [100 µM] (active) | -81.9% [100 µM] (active)
C[n+]1c2ccccc2c(Nc2ccc(NS(=O)(=O)CCCCN=C(N)N)cc2)c2ccc(N)cc21 | 21.9% | 88.7% | 87.8% | 59.1% | 19.7% | 37.3% | 40.6% | 42.3%
CC(=O)N1N=C(c2ccc(Cl)cc2)CC1c1cn(-c2ccccc2)nc1-c1ccc([N+](=O)[O-])cc1 (configuration not stated) | 86.9% | 89.7% | 98.1% | 99% | 95.9% | 97.1% | 231% | 101%
O=C(N/N=C/c1ccccc1Cl)c1cccc2ccccc12 | 98.5% | 117% | 105% | 105% | 90.9% | 102% | 110% | 97.3%
CC(O)CN(CC(C)O)N(CC(C)O)CC(C)O (configuration not stated) | 105% | 94.9% | 104% | 104% | 101% | 102% | 107% | 109%
CCCCN(CCCC)c1ccc(C(=O)O)cc1 | 94.7% | 97% | 102% | 107% | 98.6% | 97.3% | 100% | 103%
CCNc1nnc(COc2ccc(CNC(=O)CCCC/C=C/C(C)C)cc2OC)o1 | 81% | 102% | 104% | 110% | 95.2% | 87.2% | 103% | 98.2%
Cc1ccc(NCc2cn(-c3ccc(C(=O)O)cc3)nc2-c2ccc(C(=O)O)cc2)cc1 | 98.6% | 108% | 107% | 110% | 93.6% | 100% | 101% | 93.9%
CCOC(=O)C1C(=O)C(=O)N(C(C)C)C1C(=O)OCC (configuration not stated) | 105% | 119% | 104% | 103% | 99.8% | 110% | 104% | 98.9%
Cc1ccc(NC(=O)CCl)cc1Cl | 90.2% | 76.7% | 90.9% | 95.5% | 87.5% | 106% | 115% | 111%
O=C1/C(=C/c2ccc(Cl)cc2)CCC/C1=C\c1ccc(Cl)cc1 | 79.6% | 97% | 15.9% | 30.6% | 17.3% | -42.6% (active) | 28.6% | 18.7%
COc1nc(OC)nc(-c2cc(C(=O)c3ccc(Br)cc3)n3cc(C)cc(C)c23)n1 | 37.9% | 42.7% | 94.9% | 89.7% | 70.5% | 36.5% | 86.2% | 94.2%
CC(C)(C)c1ccc([I+]c2ccc(C(C)(C)C)cc2)cc1 | 11.3% | -5.08% (active) | -49.1% (active) | 14.9% | 7.68% (active) | 7.47% (active) | 13.4% | -30.6% (active)
CCCCCN1CCN(C(CC(=O)c2ccccc2)C(=O)c2ccccc2)CC1 (configuration not stated) | 101% | 96.2% | 95.5% | -100% (active) | 89.6% | 77.4% | 106% | 102%
